Most compounds without a hit are left out; they make up all but 2.4% or so of the library.
CHO-K1 Ca PAM = nonselective calcium activators in parental CHO-K1 cells, primary screen, counter-screen for M1 PAM project, cell-based, Fluo-8 calcium fluorescence, full deck, 1536-well; AID 602247, 2012; ATP EC20; 0% at ATP EC20, 100% at ATP max; activation, % at 3 µM; actives 0.02% (n = 360,000);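 active means activation above the run cutoff, the mean activation of all test compounds plus 3 SD, cut at about 40% in these data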;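 further: peak over basal fluorescence ratio in a 140 s read after ATP addition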
M1 ag = human M1 muscarinic receptor agonists, primary screen, Fluo-8 calcium fluorescence, CHO-K1 cells, HTS | Muscarinic acetylcholine receptor M1 (Homo sapiens), P11229 | CHO-K1 hM1, agonist mode; 0% DMSO, 100% acetylcholine EC100 | activation, % at 3 µM | actives 0.33% (n = 360,000) | AID 588814, 2011;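 active means activation above the run's mean compound activation plus 3 SD, cut at about 16% in these data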;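 further: peak over basal fluorescence ratio within a 140 s kinetic read after compound addition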
Target sequence (P11229 whole entry, looked up): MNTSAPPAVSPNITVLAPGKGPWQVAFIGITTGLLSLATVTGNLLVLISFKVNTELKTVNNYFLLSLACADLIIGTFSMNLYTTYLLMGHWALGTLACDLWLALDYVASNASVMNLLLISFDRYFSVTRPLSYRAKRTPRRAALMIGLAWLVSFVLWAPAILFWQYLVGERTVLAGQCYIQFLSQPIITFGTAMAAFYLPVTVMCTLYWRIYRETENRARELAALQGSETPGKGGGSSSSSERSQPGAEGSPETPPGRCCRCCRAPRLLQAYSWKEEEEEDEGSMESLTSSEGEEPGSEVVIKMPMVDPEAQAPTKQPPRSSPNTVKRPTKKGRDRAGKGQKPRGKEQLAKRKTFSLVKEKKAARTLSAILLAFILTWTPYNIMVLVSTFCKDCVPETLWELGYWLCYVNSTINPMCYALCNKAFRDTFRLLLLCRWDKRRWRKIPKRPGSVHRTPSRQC
M1 PAM = human M1 muscarinic receptor positive allosteric modulators, primary screen, CHO-K1 cells, Fluo-8 calcium fluorescence, 1536-well; Muscarinic acetylcholine receptor M1 (Homo sapiens), P11229; CHO-K1 hM1, ACh EC20; 0% = ACh EC20, 100% = maximal ACh; activation, % at 3 µM; actives 0.088% (n = 360,000); AID 588819, 2011; in the data active means activation above about 19%, passing the limit was not always enough
CHO-K1 Ca ag = counter-screen for M1 agonists: effect in parental CHO-K1 cells; actives 0.48% (n = 360,000); activation, % at 3 µM; Fluo-8 calcium fluorescence; scaled to maximal ATP response, vehicle zero; in the data active means activation above about 15%;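 further: untransfected CHO-K1 host cells lacking M1 receptor as counterscreen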
CHO-K1 Ca antag = nonselective inhibitor or artifact in parental CHO-K1 cells | ATP-induced calcium, Fluo-8 fluorescence | inhibition, % at 3 µM | actives 0.6% (n = 360,000);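 active means inhibition above a per-plate cutoff, the plate's mean sample inhibition plus 3 SD, cut at about 24% in these data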
CHRM1 antagonist = human M1 muscarinic receptor antagonists, primary screen, CHO-K1 cells, Fluo-8 calcium fluorescence, 1536-well; Muscarinic acetylcholine receptor M1 (Homo sapiens), P11229; CHO-K1 hM1, ACh EC80 antagonist; inhibition, % at 3 µM; actives 1.3% (n = 360,000);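 active means percent inhibition above its own plate's cutoff, namely the mean of that plate's compound wells plus 3 SD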;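 further: peak over basal fluorescence ratio during 140 s after agonist addition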
A number is an active result; - = inactive; . = not tested or not shown.

SMILES	CHO-K1 Ca PAM	M1 ag	M1 PAM	CHO-K1 Ca ag	CHO-K1 Ca antag	CHRM1 antagonist
Cc1cccc2sc(N(CCCN(C)C)C(=O)c3ccc(Cl)s3)nc12	-	-	-	-	-	50.9
O=C(CCCC(=O)OCC(Cl)=C(Cl)Cl)Nc1ccccc1	-	-	-	-	-	-
O=C(CCCN=C1NS(=O)(=O)c2ccccc21)OCC(=O)c1ccc(F)cc1	-	22	-	-	-	-
CC(=O)N1CCN(Cc2nc(C(c3ccccc3)c3ccccc3)no2)CC1	-	-	-	-	-	-
CC(=O)c1nn(-c2cccc(Br)c2)cc1C(=O)c1ccc2ccccc2c1	-	-	-	-	-	34.7
C#CCOCCOCCOCCNc1nc(N2CCN(C(=O)CCCCCCCCCCNC(=O)[C@H](CCCCN)n3cc(CCCC(=O)O)nn3)CC2)nc(N2CCN(C(=O)CCCCCCCCCCNC(=O)[C@@H]([C@H](C)O)n3cc(C)nn3)CC2)n1	-	-	-	-	-	-
Cc1cc2c(c(=O)n1Cc1ccco1)C(c1cccnc1)C(C#N)=C(N)O2 (centres undefined)	-	-	-	-	26	-
O=[N+]([O-])c1ccc(C2=NN(c3ccccc3)C(c3ccco3)C2)cc1 (centres undefined)	-	78	-	71	59	71
Cn1c(SCCN2CCCC2)nnc1C1CCN(S(=O)(=O)c2ccc(F)cc2)CC1	-	-	-	-	-	33
COc1ccc(N2CC(NC(=O)N3CCN(c4ccccc4)CC3)CC2=O)cc1 (centres undefined)	-	-	-	16.0	-	-
COc1ccc(CN(C)C(=O)c2cc(-c3ccccc3)nc3ccc(C)cc23)c(OC)c1OC	-	-	-	18	-	-
CC(c1ccc(O)cc1)(c1ccc(O)cc1)c1ccc(CCBr)cc1	-	-	-	18.0	-	-
CCOc1ccc(NCc2cccn2-c2nnc(N3CCC(C(=O)NCCCN4C(C)CCCC4C)CC3)s2)cc1 (centres undefined)	-	-	-	-	-	78
CC(C)CCOc1cccc(OCC(=O)Nc2ccncc2)c1	-	-	-	-	28	-
COc1ccc(Cl)cc1NC(=O)CN1C(=O)NC2(CCCC2)C1=O	-	-	-	-	-	-
CN(C)c1ccc(/C=C/c2nc3ccccc3c(=O)n2CCO)cc1	-	30	-	-	-	-
CCCCCCCCCCCCCCCCn1cc[n+](C)c1	-	-	-	-	-	42
CCNc1nc(-c2sc(NC(=O)C(C)(C)C)nc2C)c(-n2cc(-c3ccccc3)nn2)s1	-	.	.	-	-	.
CCOC(=O)c1ccc(CNCc2ccc(C)cc2)cc1	-	-	-	-	-	66
C=CCNC(=O)N1CCCC(N2CCN(c3ccccc3OC)CC2)C1 (centres undefined)	-	-	-	-	-	-
O=C(NCC1CCCO1)c1ccc(COc2ccccc2Br)cc1 (centres undefined)	-	-	-	-	-	-
CCN1CCN(c2ccc(NC(=O)c3ccc(Cl)c(S(=O)(=O)N4CCCC4)c3)cc2)CC1	-	-	-	-	-	99
Cc1sc(N)nc1-c1c(C)n(C)c2ccccc12	-	-	-	-	-	-
COc1ccccc1C(CNc1nc(C(F)(F)F)nc2ccccc12)N(C)C (centres undefined)	-	-	-	-	-	-
COc1cccc(/C=N/Nc2snc(SC)c2C#N)c1O	-	-	-	16.9	-	-
SMILES	CHO-K1 Ca PAM	M1 ag	M1 PAM	CHO-K1 Ca ag	CHO-K1 Ca antag	CHRM1 antagonist
CCOC(=O)c1ccc(NC(=O)COC)cc1	-	-	-	-	-	-
CCOC(=O)CC1C(=O)NCCN1S(=O)(=O)c1cccc(C(F)(F)F)c1 (centres undefined)	-	-	-	-	-	-
O=C(Nc1ccccc1)c1cccc(N2C(=O)C3C4CC(C(Br)C4Br)C3C2=O)c1 (centres undefined)	-	-	-	-	-	-
CC(=O)c1ccc(NC(=S)NCCc2ccc(S(N)(=O)=O)cc2)cc1	-	-	-	-	-	-
COc1ccc(CNS(=O)(=O)c2c(C(=O)N3CCCCCC3)c(C)n(C)c2C)cc1	-	-	-	-	26	-
CCn1cc(S(=O)(=O)CC(=O)Nc2ccc(C)cc2)c2ccccc21	-	-	-	-	26.7	-
O=C(c1ccc(F)cc1F)N1CCN(S(=O)(=O)c2ccc3c(c2)OCCO3)CC1	-	-	-	-	-	-
Cc1noc(C)c1COc1ccc(C(=O)Nc2cccnc2)cc1	-	-	-	-	-	71

Compound activity (PubChem BioAssay)
